From PubChem BioAssay
Active and inactive are the calls of the source.

Key:
[1] = binders of probe aFSTL3 on microarray, primary screen, stem cell growth factor project, biochemical, small-molecule microarray, fluorescence 635/667 (AID 1064); conditions: higher = more signal;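 note: measures binding of the biotinylated anti-FSTL3 antibody to printed compounds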
[2] = binders from COS7 lysate, DM2A8 probe, primary screen, torsin A project, cell lysate, small-molecule microarray, fluorescence 635/667 (AID 1065); conditions: higher = more signal, COS7 lysate expressing mutant human TOR1A
[3] = binders of probe aFGF2 on microarray, primary screen, stem cell growth factor project, biochemical, small-molecule microarray, fluorescence 635/667 (AID 1067); conditions: higher = more signal;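 note: measures binding of biotinylated aFGF2 protein to printed compounds on slides; z-score merges feature fluorescence and signal-to-noise across triplicate slides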
[4] = binders of probe aFGF10 on microarray, primary screen, stem cell growth factor project, biochemical, small-molecule microarray, fluorescence 635/667 (AID 1071); conditions: higher = more signal;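 note: score merges 667 nm spot intensity and signal to noise from triplicate slides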
[5] = biological target: Neurogenic locus notch homolog protein 2 (Homo sapiens) (UniProt Q04721); assay: Notch2 binders on small-molecule microarrays, primary screen, biochemical, small-molecule microarray, 635 nm fluorescence, stem cell growth factors (AID 1073); conditions: Notch2 binding, higher = more signal
Neurogenic locus notch homolog protein 2 (Homo sapiens), sequence (Q04721 whole entry, looked up, canonical isoform): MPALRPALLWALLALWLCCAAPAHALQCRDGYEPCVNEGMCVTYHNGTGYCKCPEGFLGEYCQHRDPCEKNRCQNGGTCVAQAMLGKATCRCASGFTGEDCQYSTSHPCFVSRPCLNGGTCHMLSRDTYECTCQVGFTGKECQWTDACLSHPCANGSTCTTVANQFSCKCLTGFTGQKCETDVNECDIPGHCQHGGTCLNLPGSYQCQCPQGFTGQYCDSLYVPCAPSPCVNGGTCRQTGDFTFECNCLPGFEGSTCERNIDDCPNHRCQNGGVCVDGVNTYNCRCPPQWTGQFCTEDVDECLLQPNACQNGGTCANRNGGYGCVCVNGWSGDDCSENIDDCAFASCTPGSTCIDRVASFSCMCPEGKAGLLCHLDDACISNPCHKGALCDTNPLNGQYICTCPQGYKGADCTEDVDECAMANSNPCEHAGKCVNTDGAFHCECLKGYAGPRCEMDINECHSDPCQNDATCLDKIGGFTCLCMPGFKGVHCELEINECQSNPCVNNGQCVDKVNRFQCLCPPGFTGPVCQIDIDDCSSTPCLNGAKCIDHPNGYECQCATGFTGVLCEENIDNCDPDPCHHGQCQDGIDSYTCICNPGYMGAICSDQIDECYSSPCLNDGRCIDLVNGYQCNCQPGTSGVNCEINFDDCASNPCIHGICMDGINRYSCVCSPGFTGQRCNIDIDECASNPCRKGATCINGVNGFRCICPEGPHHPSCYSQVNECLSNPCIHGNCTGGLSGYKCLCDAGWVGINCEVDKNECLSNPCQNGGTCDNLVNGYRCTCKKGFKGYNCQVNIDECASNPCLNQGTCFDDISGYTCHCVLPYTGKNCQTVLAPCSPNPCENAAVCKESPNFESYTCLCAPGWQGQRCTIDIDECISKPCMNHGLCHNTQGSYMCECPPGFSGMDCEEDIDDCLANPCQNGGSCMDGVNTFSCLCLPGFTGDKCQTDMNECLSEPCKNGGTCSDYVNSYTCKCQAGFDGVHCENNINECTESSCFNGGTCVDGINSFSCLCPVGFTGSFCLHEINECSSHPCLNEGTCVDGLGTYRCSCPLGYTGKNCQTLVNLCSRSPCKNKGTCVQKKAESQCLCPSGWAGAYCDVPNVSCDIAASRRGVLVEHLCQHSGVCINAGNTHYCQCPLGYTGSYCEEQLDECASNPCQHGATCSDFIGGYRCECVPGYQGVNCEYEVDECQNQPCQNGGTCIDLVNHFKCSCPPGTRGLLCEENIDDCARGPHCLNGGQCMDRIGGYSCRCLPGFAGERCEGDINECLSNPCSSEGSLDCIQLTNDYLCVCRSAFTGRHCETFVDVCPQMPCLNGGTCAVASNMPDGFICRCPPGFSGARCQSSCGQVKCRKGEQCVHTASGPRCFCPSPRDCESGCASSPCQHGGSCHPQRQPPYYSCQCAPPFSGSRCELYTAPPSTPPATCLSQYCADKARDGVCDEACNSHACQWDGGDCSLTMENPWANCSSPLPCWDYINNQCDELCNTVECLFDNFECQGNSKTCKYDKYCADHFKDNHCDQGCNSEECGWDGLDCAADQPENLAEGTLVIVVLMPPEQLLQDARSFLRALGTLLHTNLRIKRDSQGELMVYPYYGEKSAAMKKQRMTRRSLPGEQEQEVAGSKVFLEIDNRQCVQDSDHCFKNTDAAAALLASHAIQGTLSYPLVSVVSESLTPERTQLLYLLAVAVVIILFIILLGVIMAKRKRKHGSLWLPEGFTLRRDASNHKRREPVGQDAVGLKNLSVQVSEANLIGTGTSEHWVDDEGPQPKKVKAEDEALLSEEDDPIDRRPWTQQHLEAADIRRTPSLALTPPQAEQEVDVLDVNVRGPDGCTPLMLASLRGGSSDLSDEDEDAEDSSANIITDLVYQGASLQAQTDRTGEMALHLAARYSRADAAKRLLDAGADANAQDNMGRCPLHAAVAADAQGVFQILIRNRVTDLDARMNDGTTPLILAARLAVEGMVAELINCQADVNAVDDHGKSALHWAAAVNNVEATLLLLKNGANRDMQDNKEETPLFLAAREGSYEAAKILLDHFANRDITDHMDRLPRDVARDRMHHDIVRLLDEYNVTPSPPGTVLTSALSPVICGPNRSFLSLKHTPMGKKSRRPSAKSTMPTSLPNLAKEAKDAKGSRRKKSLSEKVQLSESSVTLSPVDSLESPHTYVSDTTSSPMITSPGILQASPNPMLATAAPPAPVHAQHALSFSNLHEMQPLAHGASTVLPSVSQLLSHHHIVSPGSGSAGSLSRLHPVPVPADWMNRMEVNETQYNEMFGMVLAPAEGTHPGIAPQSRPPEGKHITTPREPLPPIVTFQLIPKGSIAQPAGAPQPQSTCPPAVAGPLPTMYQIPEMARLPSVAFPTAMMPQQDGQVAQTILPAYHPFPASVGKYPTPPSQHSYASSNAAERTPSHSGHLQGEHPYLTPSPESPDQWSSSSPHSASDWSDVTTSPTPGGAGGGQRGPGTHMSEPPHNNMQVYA

[6] = biological target: Pro-neuregulin-1, membrane-bound isoform (Homo sapiens) (UniProt Q02297); assay: NRG1 binders on small-molecule microarrays, primary screen, psychiatric disease protein project, biochemical, small-molecule microarray, fluorescence 635/667 (AID 1075); conditions: NRG1 binding, 635 nm fluorescence, higher = more signal;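 note: score combines 667 nm spot fluorescence with signal to noise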
Pro-neuregulin-1, membrane-bound isoform (Homo sapiens), sequence (Q02297 whole entry, looked up, the tested form may be a part, canonical isoform): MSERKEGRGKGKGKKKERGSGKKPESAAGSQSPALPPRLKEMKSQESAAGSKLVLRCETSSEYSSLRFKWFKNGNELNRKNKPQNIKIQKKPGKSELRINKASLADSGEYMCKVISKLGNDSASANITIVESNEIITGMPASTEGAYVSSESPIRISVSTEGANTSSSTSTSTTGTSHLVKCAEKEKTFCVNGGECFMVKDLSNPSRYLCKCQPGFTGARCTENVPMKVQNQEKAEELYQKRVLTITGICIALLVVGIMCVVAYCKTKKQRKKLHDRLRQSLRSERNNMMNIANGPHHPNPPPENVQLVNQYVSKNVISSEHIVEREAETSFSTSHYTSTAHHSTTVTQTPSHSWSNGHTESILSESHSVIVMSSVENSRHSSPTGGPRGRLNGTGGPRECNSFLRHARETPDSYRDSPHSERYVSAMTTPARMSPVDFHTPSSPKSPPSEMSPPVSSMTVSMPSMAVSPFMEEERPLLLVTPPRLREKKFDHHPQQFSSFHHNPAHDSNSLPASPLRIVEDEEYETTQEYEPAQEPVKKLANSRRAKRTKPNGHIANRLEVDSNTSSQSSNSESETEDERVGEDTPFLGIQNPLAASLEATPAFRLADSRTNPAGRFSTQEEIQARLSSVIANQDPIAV

[7] = tested on: Neuregulin-1 EGF-like domain; assay: binders of neuregulin-1 EGF-like domain, primary screen, biochemical, small-molecule microarray, 635 nm fluorescence (AID 1081); conditions: small-molecule microarray binding, higher = more signal;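 note: binding of the protein to compounds printed on small-molecule microarray slides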
[8] = FRG1 promoter luciferase signal modulators, primary screen, FRG1 inhibition for FSHD, cell-based, C2C12 myotubes, firefly/Renilla luciferase, luminescence (AID 1084); conditions: higher = more signal, called active from +8 up or from −8 down
[9] = binders of probe aFST on microarray, primary screen, stem cell growth factor project, biochemical, small-molecule microarray, fluorescence 635/667 (AID 1086); conditions: higher = more signal;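 note: score merges 667 nm fluorescence with signal-to-noise of each printed compound spot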
[10] = binders of probe aHhip on microarray, primary screen, stem cell growth factor project, biochemical, small-molecule microarray, fluorescence 635/667 (AID 1087); conditions: higher = more signal;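 note: score merges spot fluorescence at 667nm with spot signal to noise ratio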
[11] = tested on: PRMT1 (protein arginine N-methyltransferase 1); assay: PRMT1 binders on small-molecule microarrays, primary screen, biochemical, small-molecule microarray, 635 nm fluorescence (AID 1088); conditions: small-molecule microarray binding, higher = more signal;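 note: binding of Prmt1 protein to compounds spotted on small-molecule microarray slides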
[12] = yeast growth modulation, basal conditions, primary screen, YJM789 clinical isolate, OD600, 24 h (AID 1089);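 note: growth of clinical yeast isolate S. cerevisiae YJM 789 seeded 1000 cells per well; test concentration not given here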; conditions: S. cerevisiae YJM789 growth, higher = more signal, called active from +8 up or from −8 down
[13] = fission yeast growth modulation, primary screen, strain 972, OD600, 24 h, no modulator (AID 1090);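 note: basal condition with compound alone and no growth modifier present; test concentration not given here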; conditions: S. pombe 972 growth, higher = more signal, called active from +8 up or from −8 down
[14] = S. cerevisiae growth modulation with rapamycin, primary screen, strain BY4716, OD600, 96 h (AID 1091); conditions: higher = more signal, called active from +8 up or from −8 down; note: test concentration not given here
[15] = biological target: Torsin-1A-interacting protein 2 (Homo sapiens) (UniProt Q8NFQ8); assay: LULL1 binders on small-molecule microarray, primary screen, cell lysate, human LULL1 lysate, 635/667 nm fluorescence (AID 1092); conditions: hLULL1 lysate binding, 635 nm fluorescence, higher = more signal;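 note: probe is lysate of COS7 cells overexpressing human LULL1; score merges per-feature 667 nm fluorescence with signal-to-noise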
Torsin-1A-interacting protein 2 (Homo sapiens), sequence (Q8NFQ8 whole entry, looked up): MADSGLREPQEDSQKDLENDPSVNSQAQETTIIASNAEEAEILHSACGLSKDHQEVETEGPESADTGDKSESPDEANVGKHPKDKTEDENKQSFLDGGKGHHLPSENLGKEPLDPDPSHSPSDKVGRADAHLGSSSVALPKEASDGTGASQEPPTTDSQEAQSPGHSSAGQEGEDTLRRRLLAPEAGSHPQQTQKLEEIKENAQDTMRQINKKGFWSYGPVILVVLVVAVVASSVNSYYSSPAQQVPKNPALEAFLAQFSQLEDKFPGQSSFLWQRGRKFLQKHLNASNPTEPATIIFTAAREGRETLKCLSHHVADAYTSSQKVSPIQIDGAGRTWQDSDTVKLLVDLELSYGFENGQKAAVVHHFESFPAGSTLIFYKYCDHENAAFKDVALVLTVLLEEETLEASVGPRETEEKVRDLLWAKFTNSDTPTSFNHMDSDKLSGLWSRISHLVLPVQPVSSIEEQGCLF

[16] = E. coli growth modulation, two-sided OD650, primary screen, E. coli filamentation project, strain DRC41, 24 h (AID 1093); conditions: OD650, 24 h, higher = more signal, called active from +8 up or from −8 down;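 note: MC1000 strain lacking acrAB efflux and sulA so SOS filamentation is blocked; test concentration not given here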
[17] = small-molecule microarray binders of probe aLefty2, primary screen, biochemical, biotinylated probe, 635/667 nm fluorescence (AID 1094); conditions: higher = more signal;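 note: score merges spot fluorescence near 667 nm with spot signal-to-noise ratio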
[18] = tested on: Noggin (protein binding on small-molecule microarray); assay: Noggin binders on small-molecule microarray, primary screen, biochemical, 635/667 nm fluorescence (AID 1095); conditions: 635 nm fluorescence, higher = more signal;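 note: score merges 667 nm feature fluorescence with signal to noise over triplicate slides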
[19] = biological target: Neurogenic locus notch homolog protein 3 (Homo sapiens) (UniProt Q9UM47); assay: NOTCH3 binders on small-molecule microarray, primary screen, biochemical, 635/667 nm fluorescence (AID 1096); conditions: NOTCH3 binding, 635 nm fluorescence, higher = more signal
[20] = small-molecule microarray binders of probe aEGFR, primary screen, biochemical, biotinylated probe, 635/667 nm fluorescence (AID 1097); conditions: higher = more signal;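 note: probe is a biotinylated anti-EGFR antibody binding compounds printed on slides; score combines fluorescence near 667 nm and signal to noise of each spot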

## C=CCOC(=O)[C@@H]1[C@H]2C(=O)O[C@H](c3ccccc3)[C@H](c3ccccc3)N2[C@H](c2ccc(OCCOC(=O)[C@H]3C[C@H]4C(=O)N[C@@H](CC(C)C)C(=O)N4[C@H]3c3cccc(OCCO)c3)cc2)[C@@]12C(=O)Nc1ccc(I)cc12
[1]
  composite z-score: -0.187
[2]
  composite z-score: 0.83
[3]
  composite z-score: -0.0232
[4]
  composite z-score: 0.81
[5]
  composite z-score: 0.809
[6]
  composite z-score: 0.71
[7]
  composite z-score: 1.27
[8]
  z-score: 1.6 (inactive)
[9]
  composite z-score: 0.186
[10]
  composite z-score: -0.0296
[11]
  composite z-score: 1.53
[12]
  z-score: 0.705 (inactive)
[13]
  z-score: 0.492 (inactive)
[14]
  z-score: 2.65 (inactive)
[15]
  composite z-score: 2.66
[16]
  z-score: 0.147 (inactive)
[17]
  composite z-score: -0.0849
[18]
  composite z-score: 1.58
[19]
  composite z-score: 1.06
[20]
  composite z-score: -0.0769

## O=C(NCCN1CCOCC1)[C@@H]1c2ccccc2C(=O)N(Cc2cc(F)cc(C(F)(F)F)c2)[C@H]1c1ccc(CO)cc1
[1]
  composite z-score: -0.0058
[2]
  composite z-score: 1.09
[3]
  composite z-score: -0.188
[4]
  composite z-score: -0.71
[5]
  composite z-score: -0.987
[6]
  composite z-score: 1.25
[7]
  composite z-score: 0.591
[8]
  z-score: -0.0497 (inactive)
[9]
  composite z-score: -0.234
[10]
  composite z-score: -0.199
[11]
  composite z-score: 1.54
[12]
  z-score: -0.718 (inactive)
[13]
  z-score: -0.447 (inactive)
[14]
  z-score: -0.405 (inactive)
[15]
  composite z-score: 3.05
[16]
  z-score: -0.356 (inactive)
[17]
  composite z-score: -0.22
[18]
  composite z-score: 0.935
[19]
  composite z-score: 0.58
[20]
  composite z-score: -0.149

## C=CCNC(=O)[C@H]1[C@@H]2C(=O)O[C@@H](c3ccccc3)[C@@H](c3ccccc3)N2[C@@H](c2ccc(O)cc2)[C@]12C(=O)Nc1ccc(C#Cc3ccc(OC)cc3)cc12
[1]
  composite z-score: -0.523
[2]
  composite z-score: 0.396
[3]
  composite z-score: -0.0158
[4]
  composite z-score: 0.357
[5]
  composite z-score: 1.27
[6]
  composite z-score: 0.384
[7]
  composite z-score: 1.07
[8]
  z-score: 0.0523 (inactive)
[9]
  composite z-score: 0.786
[10]
  composite z-score: 0.473
[11]
  composite z-score: 1.49
[12]
  z-score: -0.209 (inactive)
[13]
  z-score: 1.14 (inactive)
[14]
  z-score: 0.832 (inactive)
[15]
  composite z-score: 2.86
[16]
  z-score: -0.451 (inactive)
[17]
  composite z-score: 0.369
[18]
  composite z-score: 0.41
[19]
  composite z-score: 1.12
[20]
  composite z-score: 0.469

## CCCC[C@@H]1C[C@H]1[C@@H](NC(=O)c1ccccc1)c1ccc(-c2ccccc2)cc1
[1]
  composite z-score: -0.138
[2]
  composite z-score: 0.535
[3]
  composite z-score: 0.0805
[4]
  composite z-score: -0.0214
[5]
  composite z-score: 0.294
[6]
  composite z-score: 0.23
[7]
  composite z-score: 0.341
[8]
  z-score: -1.76 (inactive)
[9]
  composite z-score: 0.442
[10]
  composite z-score: -0.21
[11]
  composite z-score: 0.409
[12]
  z-score: -2.02 (inactive)
[13]
  z-score: 0.256 (inactive)
[14]
  z-score: 2.7 (inactive)
[15]
  composite z-score: 2.3
[16]
  z-score: -0.947 (inactive)
[17]
  composite z-score: -0.12
[18]
  composite z-score: 0.364
[19]
  composite z-score: 0.496
[20]
  composite z-score: -0.117

## O=c1cccc(-c2cccc3ccccc23)o1
[1]
  composite z-score: 0.745
[2]
  composite z-score: -0.378
[3]
  composite z-score: -0.0316
[4]
  composite z-score: -0.413
[5]
  composite z-score: -0.0766
[6]
  composite z-score: -0.159
[7]
  composite z-score: 0.75
[8]
  z-score: 3.63 (inactive)
[9]
  composite z-score: 0.0143
[10]
  composite z-score: 0.0053
[11]
  composite z-score: -0.106
[12]
  z-score: -5.22 (inactive)
[13]
  z-score: -13.3 (active)
[14]
  z-score: 4.08 (inactive)
[15]
  composite z-score: 0.877
[16]
  z-score: 1.48 (inactive)
[17]
  composite z-score: 0.303
[18]
  composite z-score: -0.364
[19]
  composite z-score: -0.107
[20]
  composite z-score: -0.2

## CN(C)CCCCNC(=O)[C@@H]1C[C@@H]2C(=O)N[C@@H](CCCCN)C(=O)N2[C@@H]1c1cccc(OCCO)c1
[1]
  composite z-score: 1.24
[2]
  composite z-score: -0.719
[3]
  composite z-score: -0.138
[4]
  composite z-score: -0.347
[5]
  composite z-score: -0.573
[6]
  composite z-score: 2.07
[7]
  composite z-score: 1.3
[8]
  z-score: 3.31 (inactive)
[9]
  composite z-score: 0.145
[10]
  composite z-score: 0.424
[11]
  composite z-score: 1.02
[12]
  z-score: -0.0533 (inactive)
[13]
  z-score: 0.286 (inactive)
[14]
  z-score: -0.363 (inactive)
[15]
  composite z-score: 3.58
[16]
  z-score: -0.285 (inactive)
[17]
  composite z-score: 0.197
[18]
  composite z-score: -0.989
[19]
  composite z-score: 0.37
[20]
  composite z-score: -0.223

## C=CC[C@]1(C(=O)NCCN2CCOCC2)N=C(c2ccc(OCCCO)cc2)O[C@H]1c1ccccc1N=[N+]=[N-]
[1]
  composite z-score: 1.13
[2]
  composite z-score: 0.562
[3]
  composite z-score: 0.178
[4]
  composite z-score: 0.32
[5]
  composite z-score: 0.832
[6]
  composite z-score: 1.56
[7]
  composite z-score: 1.14
[8]
  z-score: 1.98 (inactive)
[9]
  composite z-score: 1.08
[10]
  composite z-score: 0.176
[11]
  composite z-score: 1.58
[12]
  z-score: -0.941 (inactive)
[13]
  z-score: -1.41 (inactive)
[14]
  z-score: -0.523 (inactive)
[15]
  composite z-score: 3
[16]
  z-score: 1.74 (inactive)
[17]
  composite z-score: 0.432
[18]
  composite z-score: 0.0879
[19]
  composite z-score: 0.991
[20]
  composite z-score: 0.509

## C=CCN1Cc2ccccc2C[C@@]2(COC(c3ccc(OCCCO)cc3)=N2)C1=O
[1]
  composite z-score: 1.12
[2]
  composite z-score: 0.391
[3]
  composite z-score: -0.0159
[4]
  composite z-score: 0.0999
[5]
  composite z-score: 1.19
[6]
  composite z-score: 1.05
[7]
  composite z-score: 1.31
[8]
  z-score: -3.79 (inactive)
[9]
  composite z-score: 0.703
[10]
  composite z-score: 0.0749
[11]
  composite z-score: 1.5
[12]
  z-score: -0.915 (inactive)
[13]
  z-score: -4.77 (inactive)
[14]
  z-score: 0.817 (inactive)
[15]
  composite z-score: 2.3
[16]
  z-score: 1.42 (inactive)
[17]
  composite z-score: 0.247
[18]
  composite z-score: 0.34
[19]
  composite z-score: 0.454
[20]
  composite z-score: 0.052

## CCOC(=O)C1=C[C@@H](C(C)(C)C)N(S(=O)(=O)c2ccc(C)cc2)[C@H]1c1ccc(Cl)c(Cl)c1
[1]
  composite z-score: -0.301
[2]
  composite z-score: 0.134
[3]
  composite z-score: 0.12
[4]
  composite z-score: 0.614
[5]
  composite z-score: 1.56
[6]
  composite z-score: 1.53
[7]
  composite z-score: 0.911
[8]
  z-score: -0.446 (inactive)
[9]
  composite z-score: 0.514
[10]
  composite z-score: -0.236
[11]
  composite z-score: 1.46
[12]
  z-score: 0.771 (inactive)
[13]
  z-score: 1.71 (inactive)
[14]
  z-score: 2.44 (inactive)
[15]
  composite z-score: 2.68
[16]
  z-score: -0.875 (inactive)
[17]
  composite z-score: 0.201
[18]
  composite z-score: 0.346
[19]
  composite z-score: 1.09
[20]
  composite z-score: 0.239

## NC(=O)NCC#Cc1ccc2c(c1)[C@]1(C(=O)N2)[C@H](c2ccc(O)cc2)N2[C@H](c3ccccc3)[C@H](c3ccccc3)OC(=O)[C@H]2[C@@H]1C(=O)N1CCN(c2ncccn2)CC1
[1]
  composite z-score: 0.687
[2]
  composite z-score: 0.585
[3]
  composite z-score: 0.0021
[4]
  composite z-score: 0.516
[5]
  composite z-score: 0.0269
[6]
  composite z-score: 0.302
[7]
  composite z-score: 0.562
[8]
  z-score: -1.09 (inactive)
[9]
  composite z-score: 0.38
[10]
  composite z-score: -0.191
[11]
  composite z-score: 1.01
[12]
  z-score: 0.113 (inactive)
[13]
  z-score: -0.923 (inactive)
[14]
  z-score: 1.6 (inactive)
[15]
  composite z-score: 1.45
[16]
  z-score: 1.1 (inactive)
[17]
  composite z-score: 0.28
[18]
  composite z-score: -0.228
[19]
  composite z-score: -0.334
[20]
  composite z-score: 0.0193
